Test results reported in PubChem BioAssay (NCATS).
Records with an inconclusive call do not appear. Activity calls are given as the source filed them. Unless noted, the call rests on the fitted dose curve; in most records, active means well fitted curve in the direction sought with a large enough effect; inconclusive means small, poorly fitted or top-dose-only effect, or another doubt; inactive means no such curve, though single readings can be large; an effect the other way counts as inactive or inconclusive.

Assays:
[1] = AP1 Signaling Pathway (AID 357; active means well fitted curve in either direction with a large enough effect, not every such curve was filed as active;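 further: ME-180 reporter cells stimulated with EGF at its EC50 level; on the % scale 0 is the no-effect control and ±100 the full control effect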)
How it was run: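 Beta-lactamase reporter under AP-1 response element, ME-180 background. Stimulus: EC50 EGF. Compound exposure 5 h, 37 °C. Detection: CCF4, 2.5 h RT, 460/530 nm. Values: AC50 from titration.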

[2] = target: Cytochrome P450 1A2 (Homo sapiens) (UniProt P05177); assay: p450-cyp1a2 (AID 410; calls by dose curve; further: potency means the concentration at half of the fitted maximal effect;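 on activity change, negative = inhibition: -100% = full effect of reference inhibitor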)
How it was run: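 Human CYP1A2 (20nM) demethylated Luciferin-ME at its Km (100uM) in 100mM KPO4. After 10 min compound preincubation, NADPH regeneration ran the reaction 60 min at room temperature. Luciferin was read by luminescence, normalized to 57 uM furafylline.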

[3] = NFAT Signaling Pathway (AID 444; active means well fitted curve in either direction with a large enough effect, not every such curve was filed as active;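 further: carbachol stimulus at about its EC50 of 1 µM final; on the % scale 0 is the no-effect control and ±100 the full control effect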); conditions: Jurkat NFAT-bla M1, carbachol, beta-lactamase ratio, 5 h; at 17.2 µM (top of the series) unless noted
How it was run: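 Jurkat cells carrying an NFAT-driven β-lactamase reporter and co-transfected muscarinic M1 receptor were treated with compound plus carbachol (1 uM final, an EC50 level) for 5 h at 37 °C. CCF4 loading followed for 1 h at RT; 460/530 nm ratio gave %activity.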

[4] = Stat Signaling Pathway (AID 446; active means well fitted curve in either direction with a large enough effect, not every such curve was filed as active;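 further: ME-180 cervical cancer cells given 40 pM IL-6 alongside compound; SIE-controlled beta-lactamase reporter measured as 460/530 nm FRET emission ratio; on the % scale 0 is the no-effect control and ±100 the full control effect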)
How it was run: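 ME-180 cells carrying a SIE-driven beta-lactamase reporter are stimulated with 40 pM IL-6 for 5 h at 37C in the presence of compound. The 460/530 nm FRET substrate ratio is read after 2.5 h at RT. Data are normalised to 300 pM IL-6 and to 125 nM JAK inhibitor controls.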

[5] = target: Glucocorticoid receptor (Homo sapiens) (UniProt P04150); assay: GR-GFP Redistribution (AID 450;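 active means compounds whose dose series gives a full or clear partial fitted curve of increased nuclear translocation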; further: potency means the concentration at half of the fitted maximal effect); conditions: U2OS GR-GFP nuclear translocation, laser cytometry, 2 h
[6] = target: Glucocorticoid receptor (Homo sapiens) (UniProt P04150); assay: GR-EFC Redistribution (AID 451; calls by dose curve; further: potency means the concentration at half of the fitted maximal effect); conditions: CHO-K1 GR-EFC translocation, beta-gal luminescence, 2 h
How it was run: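 CHO-K1 cells stably expressing nuclear-localized β-gal enzyme acceptor and GR fused C-terminally to the enzyme donor fragment; ligand-driven nuclear translocation restores β-gal by complementation. Compounds titrated up to 46 uM final, 2 h at 37 °C; luminescence read.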

[7] = qHTS Assay for Lipid Storage Modulators (AID 1519; calls by dose curve); conditions: Drosophila S3 cells, BODIPY lipid droplet/cell ratio, laser cytometry, cells loaded with oleic acid; for activity change, negative = inhibition: at 25.7 µM (top of the series)
How it was run: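 Cells seeded at 5,000 per well were treated with compounds over a concentration series and loaded with oleic acid (400 uM, as added). Lipid droplet fluorescence (488 nm excitation, 500-530 nm channel) was read by laser-scanning cytometry and normalized to 20 uM Triacsin C.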

[8] = target: ATP-dependent 6-phosphofructokinase (Trypanosoma brucei brucei) (UniProt O15648); assay: qHTS Assay to Find Inhibitors of T. brucei phosphofructokinase: hit validation (AID 492961);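 further: luminescence reports ADP formed as PFK phosphorylates fructose-6-phosphate with ATP; on the % scale 0 is the no-effect control and ±100 the full control effect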
How it was run: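 Reaction: 0.1 M triethanolamine pH 8.0, 5 mM MgCl2, F6P 0.5 mM, ATP 0.1 mM, PFK 1.25 nM, 45 min RT. Read-out: ADP-Glo luminescence. Analysis: concentration-response fits, classed by r2 and efficacy.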

[9] = target: Ubiquitin carboxyl-terminal hydrolase 1 (Homo sapiens) (UniProt O94782); assay: Inhibitors of USP1/UAF1: Pilot qHTS (AID 504865);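 further: rhodamine fluorescence freed from ubiquitin-rhodamine substrate followed over time; top concentration of the series differs between compounds; on the % scale 0 is the no-effect control and ±100 the full control effect; nearly all actives have a fitted effect of over 35% in size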
How it was run: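 Deubiquitinase activity followed as kinetic rhodamine fluorescence release from 150 nM Ub-Rho. 1 nM USP1/UAF1 with compound, after 15 min room-temperature preincubation, in HEPES pH 7.8 buffer containing TCEP, EDTA, BSA and Tween-20.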

[10] = target: Luciferin 4-monooxygenase (Photinus pyralis) (UniProt P08659); assay: Biochemical firefly luciferase enzyme assay for NPC (AID 624030);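 further: purified P. pyralis luciferase at 10 nM with luciferin and ATP substrate; 0% = DMSO and -100% = full luciferase inhibition by PTC124 control; nearly all actives have a fitted effect of over 70% in size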
How it was run: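 Counter-screen for direct inhibition of the luciferase enzyme by approved-drug library compounds, run at 10 nM enzyme in 50 mM Tris acetate (final). Luminescence was read within 5 min of enzyme-buffer addition and normalized to PTC124 versus DMSO (0%).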

[11] = qHTS profiling for inhibitors of Plasmodium falciparum proliferation (AID 504749); further: potency means the concentration at half of the fitted maximal effect;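 on activity, negative = inhibition: 0% = DMSO vehicle and full inhibition = artemisinin control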; on all read-outs here: nearly all actives have a fitted effect of over 60% in size; conditions: P. falciparum in erythrocytes, SYBR Green DNA, 72 h; for activity, negative = inhibition: at 12.8 µM (top of the series)
How it was run: (§1)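 P. falciparum-infected erythrocytes (0.3% parasitemia, 2.5% hematocrit final) were exposed to compounds for 72 h at 37 C in 5% CO2, then lysed with SYBR Green buffer overnight at room temperature; parasite DNA fluorescence was normalized to artemisinin and DMSO controls.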

CP191 = assay: as above; conditions: P. falciparum in erythrocytes, SYBR Green DNA, 72 h; series mostly up to 12.8 µM
How it was run: as §1

CP256 = assay: as above; conditions: P. falciparum in erythrocytes, SYBR Green DNA, 72 h; series mostly up to 12.8 µM
How it was run: as §1

FAB9 = assay: as above; conditions: P. falciparum in erythrocytes, SYBR Green DNA, 72 h; series mostly up to 12.8 µM
How it was run: as §1

JCK = assay: as above; conditions: P. falciparum in erythrocytes, SYBR Green DNA, 72 h; series mostly up to 12.8 µM
How it was run: as §1

[12] = target: Mitogen-activated protein kinase 10 (Mus musculus) (UniProt Q61831); assay: JNK3 AlphaScreen Assay (AID 530; active means well fitted curve in either direction with a large enough effect, not every such curve was filed as active)
How it was run: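 JNK3 came from HepG2 lysates pre-activated with IL-1beta and TNF-alpha and phosphorylated biotinylated GST-cJun (1-79) at 10 uM ATP, pH 7.6, room temperature. Compounds were titrated. AlphaScreen signal used anti-phospho-cJun (Ser73) antibody.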

[13] = target: 3',5'-cyclic-AMP phosphodiesterase 4B (Homo sapiens) (UniProt Q07343); assay: qHTS Assay for Inhibitors of PDE-IV (AID 607; active means well fitted activation curve with a large enough effect in the main read-out, with a control signal flat, not every such curve was filed as active; further: % of control where 0% means no effect)
How it was run: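 HEK293 ACTOne cells with CNG channel (1000/well), endogenous PDE4; membrane potential dye, compounds up to 22.9 uM final. Fluorescence Ex 535/Em 590; RO 20-1724 (100 uM final) as reference.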

CP217 = assay: qHTS profiling for inhibitors of Plasmodium falciparum proliferation (AID 504749); further: nearly all actives have a fitted effect of over 60% in size; further: potency means the concentration at half of the fitted maximal effect;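 on activity, negative = inhibition: 0% = DMSO vehicle and full inhibition = artemisinin control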; conditions: P. falciparum in erythrocytes, SYBR Green DNA, 72 h; series mostly up to 12.8 µM
How it was run: as §1

CP250 = assay: as above; conditions: P. falciparum in erythrocytes, SYBR Green DNA, 72 h; series mostly up to 12.8 µM
How it was run: as §1

[14] = S16 Schwann cell PMP22 intronic element firefly luciferase assay (AID 624032);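 further: plate controls were DMSO for no effect and PTC124 positive control mean for full effect; nearly all actives have a fitted effect of over 30% in size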
How it was run: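 Rat S16 Schwann cells stably carrying a PMP22 intronic element-driven Fluc reporter were seeded overnight, then exposed to compounds for 24 h at 37 °C. Luminescence was normalized to PTC124 (positive control) and DMSO (0% activity).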

[15] = measured here: cell count channel max response
[16] = measured here: lipid channel max response

Cytochrome P450 1A2 (Homo sapiens), sequence (P05177 whole entry, looked up): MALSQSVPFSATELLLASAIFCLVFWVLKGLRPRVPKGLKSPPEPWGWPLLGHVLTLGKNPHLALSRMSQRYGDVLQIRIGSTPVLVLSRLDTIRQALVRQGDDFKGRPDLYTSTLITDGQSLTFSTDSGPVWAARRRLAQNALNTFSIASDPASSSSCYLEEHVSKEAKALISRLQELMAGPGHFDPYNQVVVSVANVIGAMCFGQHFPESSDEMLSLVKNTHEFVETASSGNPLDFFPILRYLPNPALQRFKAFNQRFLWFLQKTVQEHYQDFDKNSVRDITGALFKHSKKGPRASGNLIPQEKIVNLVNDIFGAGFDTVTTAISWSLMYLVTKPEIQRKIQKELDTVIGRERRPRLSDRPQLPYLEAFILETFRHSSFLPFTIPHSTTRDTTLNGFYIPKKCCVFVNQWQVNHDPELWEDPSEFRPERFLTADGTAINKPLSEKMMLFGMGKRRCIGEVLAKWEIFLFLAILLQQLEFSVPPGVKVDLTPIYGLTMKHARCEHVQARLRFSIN
Ubiquitin carboxyl-terminal hydrolase 1 (Homo sapiens), sequence (O94782 whole entry, looked up): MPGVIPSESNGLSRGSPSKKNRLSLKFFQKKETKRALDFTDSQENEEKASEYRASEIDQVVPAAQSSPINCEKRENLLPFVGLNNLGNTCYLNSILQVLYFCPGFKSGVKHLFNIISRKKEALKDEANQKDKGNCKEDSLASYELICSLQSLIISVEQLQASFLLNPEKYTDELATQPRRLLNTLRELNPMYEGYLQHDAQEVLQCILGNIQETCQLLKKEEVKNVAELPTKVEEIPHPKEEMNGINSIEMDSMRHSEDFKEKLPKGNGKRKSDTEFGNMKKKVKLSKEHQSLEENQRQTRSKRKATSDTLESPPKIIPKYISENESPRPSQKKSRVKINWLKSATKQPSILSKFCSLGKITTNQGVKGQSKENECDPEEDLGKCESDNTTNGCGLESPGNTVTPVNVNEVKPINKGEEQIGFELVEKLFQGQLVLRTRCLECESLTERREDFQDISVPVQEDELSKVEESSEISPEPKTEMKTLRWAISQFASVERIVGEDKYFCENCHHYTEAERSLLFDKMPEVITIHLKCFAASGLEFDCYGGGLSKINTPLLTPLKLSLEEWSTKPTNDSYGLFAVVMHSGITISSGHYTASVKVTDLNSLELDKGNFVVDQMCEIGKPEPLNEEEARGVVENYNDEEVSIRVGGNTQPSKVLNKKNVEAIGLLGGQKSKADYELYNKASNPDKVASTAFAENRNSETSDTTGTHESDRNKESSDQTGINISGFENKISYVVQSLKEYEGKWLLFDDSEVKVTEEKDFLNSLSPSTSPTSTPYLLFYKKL
Glucocorticoid receptor (Homo sapiens), sequence (P04150 whole entry, looked up, the tested form may be a part): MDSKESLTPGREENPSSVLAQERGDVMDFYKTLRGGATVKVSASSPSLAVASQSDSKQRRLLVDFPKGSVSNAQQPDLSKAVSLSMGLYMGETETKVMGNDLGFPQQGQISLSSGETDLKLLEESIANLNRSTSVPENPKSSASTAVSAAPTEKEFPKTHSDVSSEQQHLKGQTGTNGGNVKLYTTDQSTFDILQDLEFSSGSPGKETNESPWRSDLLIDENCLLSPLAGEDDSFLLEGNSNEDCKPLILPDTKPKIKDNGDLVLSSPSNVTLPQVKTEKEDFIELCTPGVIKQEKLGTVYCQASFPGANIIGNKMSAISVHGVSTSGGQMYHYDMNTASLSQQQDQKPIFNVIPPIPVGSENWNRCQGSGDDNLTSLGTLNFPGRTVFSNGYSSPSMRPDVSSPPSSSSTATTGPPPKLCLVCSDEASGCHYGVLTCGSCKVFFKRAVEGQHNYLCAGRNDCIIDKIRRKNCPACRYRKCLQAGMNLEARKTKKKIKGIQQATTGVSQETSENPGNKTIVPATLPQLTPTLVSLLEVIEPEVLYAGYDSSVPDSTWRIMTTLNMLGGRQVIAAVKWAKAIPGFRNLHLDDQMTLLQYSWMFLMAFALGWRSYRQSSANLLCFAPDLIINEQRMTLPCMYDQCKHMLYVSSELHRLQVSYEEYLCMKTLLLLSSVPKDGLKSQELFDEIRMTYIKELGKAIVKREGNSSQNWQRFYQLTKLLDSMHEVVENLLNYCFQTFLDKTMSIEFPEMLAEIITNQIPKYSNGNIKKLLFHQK
Luciferin 4-monooxygenase (Photinus pyralis), sequence (P08659 whole entry, looked up): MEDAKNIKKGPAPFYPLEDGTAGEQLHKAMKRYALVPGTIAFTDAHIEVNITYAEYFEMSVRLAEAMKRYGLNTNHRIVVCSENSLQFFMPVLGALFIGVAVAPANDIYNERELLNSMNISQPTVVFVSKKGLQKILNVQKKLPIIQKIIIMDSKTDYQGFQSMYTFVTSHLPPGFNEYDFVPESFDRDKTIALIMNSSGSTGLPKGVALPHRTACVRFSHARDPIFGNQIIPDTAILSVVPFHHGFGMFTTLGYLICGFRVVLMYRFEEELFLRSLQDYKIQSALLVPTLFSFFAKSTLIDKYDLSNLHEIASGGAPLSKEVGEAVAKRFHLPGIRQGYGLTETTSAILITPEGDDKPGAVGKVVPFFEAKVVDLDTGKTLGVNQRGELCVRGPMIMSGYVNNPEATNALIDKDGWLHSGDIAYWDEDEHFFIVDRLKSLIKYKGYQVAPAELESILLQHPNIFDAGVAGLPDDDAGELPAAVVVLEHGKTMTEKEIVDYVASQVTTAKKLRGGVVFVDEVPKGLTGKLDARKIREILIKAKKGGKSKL
ATP-dependent 6-phosphofructokinase (Trypanosoma brucei brucei), sequence (O15648 whole entry, looked up): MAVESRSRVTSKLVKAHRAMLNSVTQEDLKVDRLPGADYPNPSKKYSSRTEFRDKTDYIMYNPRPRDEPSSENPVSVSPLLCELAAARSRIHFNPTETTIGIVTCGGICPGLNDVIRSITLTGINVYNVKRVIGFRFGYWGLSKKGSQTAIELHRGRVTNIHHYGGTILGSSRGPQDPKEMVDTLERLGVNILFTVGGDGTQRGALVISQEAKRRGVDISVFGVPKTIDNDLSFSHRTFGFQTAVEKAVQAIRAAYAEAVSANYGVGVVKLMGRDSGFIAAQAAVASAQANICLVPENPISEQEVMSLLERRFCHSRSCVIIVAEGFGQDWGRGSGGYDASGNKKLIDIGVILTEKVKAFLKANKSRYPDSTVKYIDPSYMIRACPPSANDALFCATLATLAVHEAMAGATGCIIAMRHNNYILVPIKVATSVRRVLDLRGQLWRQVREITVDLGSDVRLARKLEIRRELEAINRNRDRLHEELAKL
3',5'-cyclic-AMP phosphodiesterase 4B (Homo sapiens), sequence (Q07343 whole entry, looked up): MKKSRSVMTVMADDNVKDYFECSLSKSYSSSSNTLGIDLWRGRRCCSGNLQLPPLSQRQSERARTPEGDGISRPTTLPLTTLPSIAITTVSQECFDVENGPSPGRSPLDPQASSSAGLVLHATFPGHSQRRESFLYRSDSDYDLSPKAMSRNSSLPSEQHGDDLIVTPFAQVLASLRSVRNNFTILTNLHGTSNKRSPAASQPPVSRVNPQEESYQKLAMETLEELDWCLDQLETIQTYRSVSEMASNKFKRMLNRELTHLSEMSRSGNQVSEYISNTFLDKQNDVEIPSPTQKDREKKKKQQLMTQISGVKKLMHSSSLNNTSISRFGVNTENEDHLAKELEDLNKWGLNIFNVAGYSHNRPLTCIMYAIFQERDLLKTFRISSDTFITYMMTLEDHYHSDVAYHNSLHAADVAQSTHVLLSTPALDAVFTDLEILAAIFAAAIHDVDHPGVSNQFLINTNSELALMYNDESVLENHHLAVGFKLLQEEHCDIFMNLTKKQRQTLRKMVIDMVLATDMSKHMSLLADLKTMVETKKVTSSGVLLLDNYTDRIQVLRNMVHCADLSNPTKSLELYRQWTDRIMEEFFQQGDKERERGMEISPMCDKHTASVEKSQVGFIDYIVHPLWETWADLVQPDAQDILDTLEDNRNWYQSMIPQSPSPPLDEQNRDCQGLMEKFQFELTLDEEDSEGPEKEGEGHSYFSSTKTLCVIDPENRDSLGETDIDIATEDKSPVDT

COc1cc(N)c(Cl)cc1C(=O)N[C@H]1CCN(CCCOc2ccc(F)cc2)C[C@H]1OC
inactive: outcome [1] | Potency [2] | activity change, negative = inhibition [3] -12.4% | outcome [4] | Potency [5] > 20.6 µM | Potency [6] > 20.6 µM | activity change, negative = inhibition [7] 2.27% | outcome [8] | Potency [9] | Potency [10] | Potency (FAB9) | Potency (JCK)
active: Potency ([11]; parasite line A) 3.55 µM | Potency (CP191) 2 µM | Potency (CP256) 2.82 µM
-1.69%: max response [7, 15]
0.873%: max response [7, 16]

C[C@]1(OC(=O)/C=C\c2ccccc2)C[C@@H](O)[C@@]2(O)C=CO[C@@H](O[C@H]3O[C@@H](CO)[C@@H](O)[C@@H](O)[C@@H]3O)[C@H]21
-17.4%: max response [7, 16]
inactive: outcome [1] | Potency [2] | activity change, negative = inhibition [3] -11% | outcome [4] | Potency [5] > 20.6 µM | Potency [6] > 20.6 µM | Potency [12] | activity change, negative = inhibition [7] -2.22% | Potency [9]
-15.8%: max response [7, 15]

C[C@@]12CC3CC(N)(C1)C[C@@](C)(C3)C2
-3.78%: max response [7, 16]
inactive: outcome [1] | Potency [2] | activity change, negative = inhibition [3] -7.73% | outcome [4] | Potency [5] > 20.6 µM | Potency [6] > 20.6 µM | Potency [12] | activity change, negative = inhibition [7] -4.9% | Potency [9]
-3.32%: max response [7, 15]

C[C@]12C=CC(=O)C=C1CC[C@@H]1[C@H]3C[C@@H](O)[C@](O)(C(=O)CO)[C@@]3(C)C[C@H](O)[C@]12F
6.41%: max response [7, 15]
6.57%: max response [7, 16]
inactive: outcome [1] | Potency [2] | activity change, negative = inhibition [3] 7.24% | outcome [4] | Potency [12] | outcome [13] | activity change, negative = inhibition [7] -1.03% | Potency [9]
active: Potency [5] 0.108 µM | Potency [6] 0.0827 µM

COC(=O)C1=C(C)NC(C)=C(C(=O)OC(C)C)[C@H]1c1cccc2nonc12
inactive: outcome [1] | activity change, negative = inhibition [3] -22.3% | outcome [4] | Potency [5] > 20.6 µM | Potency [6] > 20.6 µM | Potency [12] | outcome [13] | activity change, negative = inhibition [7] -0.0066% | outcome [8] | Potency [10] | Potency (CP217) | Potency (CP250) | Potency (CP256) | Potency (FAB9) | Potency (JCK)
-22.3%: max response [7, 16]
active: Potency [2] 12.6 µM
-21.2%: max response [7, 15]

C[C@H](Oc1ccccc1)C(=O)N[C@@H]1C(=O)N2[C@@H]1SC(C)(C)[C@@H]2C(=O)O
-5.3%: max response [7, 15]
-3.26%: max response [7, 16]
inactive: outcome [1] | Potency [2] | activity change, negative = inhibition [3] -0.496% | outcome [4] | Potency [5] > 20.6 µM | Potency [6] > 20.6 µM | Potency [12] | activity change, negative = inhibition [7] -0.821% | outcome [8] | Potency [9] | Potency [10] | Potency [14] | activity, negative = inhibition ([11]; parasite line A) 9.22% | activity, negative = inhibition ([11]; parasite line B) 2.55% | Potency (CP191) | Potency (CP217) | Potency (CP250) | Potency (CP256) | Potency (FAB9) | Potency (JCK)
